Rows were chosen to be rich in hits. Some 4.4% of all compounds tested hit in one or more screens of this group.
NFkB transloc pot – enhancers of NFkB p65 translocation in HUVEC – imaging, IL-1B stimulus, high-content imaging, primary screen; activation, % at 2 µM; AID 819, 2007; 0.3% of 94,000 active; HUVEC IL-1B NFkB p65 nuclear translocation imaging;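 active means activation above 40%, about the mean plus 3 SD, also judged a hit on visual image review; inconclusive means activation above 40% but not a hit on visual review; inactive means activation not above 40% and no visual hit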;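 further: percent activation is computed from the nuclear over cytoplasmic p65 intensity ratio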
Cav3 T inh – Cav3.2 calcium influx blockers – cell-based, Fluo-4 calcium fluorescence, FDSS, MLSMR library, primary screen | Voltage-dependent T-type calcium channel subunit alpha-1H (Homo sapiens), O95180 | Cav3.2-expressing cells; active compounds read low | B-score at 10 µM | 4% of 100,000 active;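 active means single-dose well whose peak fluorescence ratio is a statistical outlier from its plate by either plate-standardised score or position-corrected B-score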
IL1B cytotox – cytotoxicity in IL-1B stimulated HUVEC, primary screen, cytotoxicity control for IL-1B NFkB translocation project, imaging, Hoechst nuclear count, IL-1B stimulus; 0.41% of 94,000 active; HUVEC cell count loss; AID 845, 2007; cell count reduction, % at 2 µM;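 active means cell count reduction more than 3 SD above the screen-wide mean, cut at about 70% in these data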;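 further: normalized per plate to untreated control cells as the no-loss baseline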
IL1B NFkB inh – inhibitors of IL-1B driven NFkB p65 nuclear import, primary screen, imaging, HUVEC, IL-1B stimulus, high-content imaging. inhibition, % at 2 µM. HUVEC IL-1B NFkB p65 nuclear translocation imaging. 0.43% of 94,000 active;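 active means inhibition above about 30% together with a positive call from visual inspection of the well image, limit read from the data; inconclusive means inhibition above a set limit but visual check negative; inactive means inhibition not above a set limit, visual check negative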;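 further: nuclear over cytoplasmic p65 intensity ratio measured by imaging; 0% = IL-1B stimulated DMSO wells and 100% = unstimulated DMSO wells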
* marks the source's active call; other numbers are inactive results.

For O=C(Nc1ccc(-c2cn3ccsc3n2)cc1)C1CCCC1 the results were NFkB transloc pot -100, Cav3 T inh -0.17, IL1B cytotox 90* and IL1B NFkB inh 100*.
Screening CCOc1ncccc1C(=O)OCC(=O)NCCc1ccc(OC)cc1 returned Cav3 T inh 0.015.
For O=C(O)CCc1n[nH]c(=S)[nH]c1=O the results were NFkB transloc pot 6, IL1B cytotox 21 and IL1B NFkB inh -6.
`Cc1ccc(-c2noc(CSc3nnc(Cc4cccs4)n3-c3ccccc3)n2)cc1` gave NFkB transloc pot 16, Cav3 T inh -7.6*, IL1B cytotox -20 and IL1B NFkB inh -16.
For Cc1cccc(N(CC(=O)Nc2ccc(F)cc2)S(C)(=O)=O)c1 the results were NFkB transloc pot 1, Cav3 T inh -0.16, IL1B cytotox -45 and IL1B NFkB inh -2.
Cc1cccc(OCc2nnc3n2CCCCC3)c1 was read as NFkB transloc pot -10, Cav3 T inh 0.63, IL1B cytotox -16 and IL1B NFkB inh 10.
CCCCN(CCCC)c1nc2ccccc2nc1C(C#N)C(=O)NCCCOC (stereo not drawn) was read as NFkB transloc pot 0, Cav3 T inh -8.1*, IL1B cytotox -20 and IL1B NFkB inh 0.
`OC1O[C@H](c2ccc3c(c2)OCO3)[C@H]2CO[C@H](c3ccc4c(c3)OCO4)[C@@H]12` (stereo partly drawn) gave Cav3 T inh 0.0053.
Screening N=c1c2c(-c3ccccc3)c(-c3ccccc3)n(Cc3ccco3)c2ncn1Cc1ccco1 returned Cav3 T inh -9.3*.
For O=S(=O)(NCc1csc(-c2cccnc2)n1)c1ccc2c(c1)OCCO2 the results were NFkB transloc pot 10, Cav3 T inh -0.15, IL1B cytotox -16 and IL1B NFkB inh -10.
`C#CCOCCOCCOCCNc1nc(N2CCN(C(=O)C([C@@H](C)CC)n3cc(C(N)COC(=O)C(F)(F)F)nn3)CC2)nc(N2CCN(C(=O)[C@H](CCCCN)n3cc(C(N)[C@H](C)CC)nn3)CC2)n1` (stereo partly drawn) gave Cav3 T inh 0.26.
Screening O=C(NCc1ccccc1)C1(c2ccccc2)CCN(S(=O)(=O)c2ccccc2)CC1 returned NFkB transloc pot 24, Cav3 T inh -0.29, IL1B cytotox -77 and IL1B NFkB inh -24.
Cc1oc(-c2ccc(Cl)cc2)nc1CN1CCC(C(=O)NCc2cccs2)CC1 was read as NFkB transloc pot 3, Cav3 T inh -7.5*, IL1B cytotox 9 and IL1B NFkB inh -3.
`CCOC(=O)C1CCCN(C(=O)c2cc(Nc3ccc(OC)cc3)nc3ccccc23)C1` (stereo not drawn) gave NFkB transloc pot -2, Cav3 T inh -5.5*, IL1B cytotox 2 and IL1B NFkB inh 2.
Screening CC(C)NC(=O)CSc1nnc(C2CC2)n1-c1ccccc1 returned NFkB transloc pot -29, Cav3 T inh 0.84, IL1B cytotox -16 and IL1B NFkB inh 29.
Screening O=C(c1ccc(C#CC2(O)CCCCC2)cc1)N1CCN(Cc2ccccc2)CC1 returned NFkB transloc pot 0, Cav3 T inh -6.1*, IL1B cytotox -26 and IL1B NFkB inh 0.
Screening CCCCCCc1cc2cc(-c3nnc(-c4ccccc4O)o3)c(=O)oc2cc1O returned Cav3 T inh -3.5*.
`COC(=O)c1c(-c2ccccc2)csc1NC(=O)CSc1ncnc2sc(C)c(C)c12` gave NFkB transloc pot 12, Cav3 T inh -2.6, IL1B cytotox 89* and IL1B NFkB inh -12.
`CCC(C(=O)NCc1ccco1)N(C(=O)CNS(=O)(=O)c1ccc(C)cc1)c1ccccc1OC` (stereo not drawn) gave NFkB transloc pot 11, Cav3 T inh -3.5*, IL1B cytotox -3 and IL1B NFkB inh -11.
Screening Cc1ccc(C)c(NC(=O)c2ncn[nH]2)c1 returned NFkB transloc pot 6, Cav3 T inh -4.2*, IL1B cytotox 15 and IL1B NFkB inh -6.
S=c1[nH]nc(C23CC4CC(CC(C4)C2)C3)n1Cc1ccco1 was read as NFkB transloc pot 7, Cav3 T inh -2.2, IL1B cytotox -20 and IL1B NFkB inh -7.
Cc1ccc(-c2nnc(CSc3nnc(COc4ccccc4)n3-c3ccc(C)cc3)o2)cc1 was read as Cav3 T inh -5.5*.
CCCN=C1N/C(=C\c2ccco2)C(=O)N1c1ccccc1 was read as NFkB transloc pot -11, Cav3 T inh 0.8, IL1B cytotox 21 and IL1B NFkB inh 11.
`CCOc1ccc(NC(=O)N[C@@H](CCSC)C(=O)OC)cc1` gave NFkB transloc pot -8, Cav3 T inh 0.91, IL1B cytotox 0 and IL1B NFkB inh 8.
COc1ccccc1C1C(C(=O)c2cc3ccccc3o2)=C(O)C(=O)N1CCN1CCOCC1 (stereo not drawn) was read as NFkB transloc pot -7, Cav3 T inh 0.05, IL1B cytotox 7 and IL1B NFkB inh 7.
O=C1c2[nH]nc(-c3ccccc3O)c2C(c2cccc(Cl)c2)N1CC1CCCO1 (stereo not drawn) was read as NFkB transloc pot 25, IL1B cytotox 5 and IL1B NFkB inh -25.
For O=C(CN(Cc1ccccc1)S(=O)(=O)c1ccccc1)N/N=C/c1ccccc1[N+](=O)[O-] the results were NFkB transloc pot 15, Cav3 T inh -1.9, IL1B cytotox -29 and IL1B NFkB inh -15.
For C=CCn1c(SCC(=O)Nc2ccc3c(c2)OCO3)nnc1-c1ccccc1 the results were NFkB transloc pot -13, Cav3 T inh 0.43, IL1B cytotox -12 and IL1B NFkB inh 13.
CC(=O)OCCNc1cc(N2CCN(C)CC2)c2noc3c2c1C(=O)c1ccccc1-3 was read as Cav3 T inh -0.44.
O=C(c1n[nH]c2c1CCCC2)n1ccnc1 was read as Cav3 T inh 0.29.
Screening COc1cc(-c2noc(CCCC(=O)NCc3ccco3)n2)cc(OC)c1OC returned NFkB transloc pot 15, Cav3 T inh 0.64, IL1B cytotox 31 and IL1B NFkB inh -16.
Cc1ccc(C)c(N2CCN(C(=O)c3ccc(Cn4c(=O)[nH]c5ccccc5c4=O)cc3)CC2)c1 was read as NFkB transloc pot 9, Cav3 T inh -5.9*, IL1B cytotox -8 and IL1B NFkB inh -9.
For O=C(NNS(=O)(=O)c1ccc(Br)cc1)c1ccncc1 the results were NFkB transloc pot -35, Cav3 T inh 0.71, IL1B cytotox 7 and IL1B NFkB inh 35*.
Screening CCN(CCCNC(=O)Cn1ncc2c(=O)oc3ccccc3c21)c1cccc(C)c1 returned NFkB transloc pot -2, IL1B cytotox 22 and IL1B NFkB inh 2.
Screening COc1cccc(C(=O)N(Cc2ccc(N(C)C)cc2)C2CCS(=O)(=O)C2)c1 (stereo not drawn) returned NFkB transloc pot 11, Cav3 T inh 0.78, IL1B cytotox 4 and IL1B NFkB inh -11.
Screening CCOC(=O)N1CCC(n2c(SCC(=O)NCCC3=CCCCC3)nc3ccccc3c2=O)CC1 returned NFkB transloc pot 8, Cav3 T inh -5.1*, IL1B cytotox 27 and IL1B NFkB inh -8.
For CC(=O)Nc1ccc(S(=O)(=O)Nc2cccc(C(=O)NC(C)(C)C)c2)cc1 the results were NFkB transloc pot 33, Cav3 T inh 0.047, IL1B cytotox -4 and IL1B NFkB inh -33.
COCCCNC(=O)C(C#N)c1nc2ccccc2nc1N1CCCC1 (stereo not drawn) was read as NFkB transloc pot 0, Cav3 T inh -5.6*, IL1B cytotox 5 and IL1B NFkB inh 0.
O=C(COC(=O)C12CC3CC(CC(C3)C1)C2)Nc1ccc(OC(F)F)cc1 was read as NFkB transloc pot 2, Cav3 T inh -6.2*, IL1B cytotox -14 and IL1B NFkB inh -2.
`Cc1nc(-c2ccccc2)sc1C(=O)CSc1ccc(F)cc1` gave NFkB transloc pot -36, Cav3 T inh -0.42, IL1B cytotox -21 and IL1B NFkB inh 36*.
`CCOC(=O)c1cn(-c2nc(-c3ccc(Cl)c(Cl)c3)cs2)c2c(F)c(N3CCOCC3)c(F)cc2c1=O` gave NFkB transloc pot 1, IL1B cytotox -2 and IL1B NFkB inh -1.

Bioassay records from PubChem.
